Assay results taken from ChEMBL document CHEMBL3433997, “St. Jude Leishmania screening dataset” (2016).
Where “and” joins values, the source holds several entries; their conditions need not be identical. Equal entries are not always repeated.

Legend:
Assay type in all cases: functional
[1] = target: Solute carrier family 2, facilitated glucose transporter member 1 (Homo sapiens) (UniProt P11166); test: ST_JUDE_LEISH: Cytotoxicity at 2uM final concentration against transgenic Leishmania Mexicana promastigotes LmGLUT1 that are glucose transport deficient and complemented with the human glucose transporter GLUT1. Activity is measured by DNA content using SYBR green in vitro
Chain of Solute carrier family 2, facilitated glucose transporter member 1 (Homo sapiens) (P11166 whole entry): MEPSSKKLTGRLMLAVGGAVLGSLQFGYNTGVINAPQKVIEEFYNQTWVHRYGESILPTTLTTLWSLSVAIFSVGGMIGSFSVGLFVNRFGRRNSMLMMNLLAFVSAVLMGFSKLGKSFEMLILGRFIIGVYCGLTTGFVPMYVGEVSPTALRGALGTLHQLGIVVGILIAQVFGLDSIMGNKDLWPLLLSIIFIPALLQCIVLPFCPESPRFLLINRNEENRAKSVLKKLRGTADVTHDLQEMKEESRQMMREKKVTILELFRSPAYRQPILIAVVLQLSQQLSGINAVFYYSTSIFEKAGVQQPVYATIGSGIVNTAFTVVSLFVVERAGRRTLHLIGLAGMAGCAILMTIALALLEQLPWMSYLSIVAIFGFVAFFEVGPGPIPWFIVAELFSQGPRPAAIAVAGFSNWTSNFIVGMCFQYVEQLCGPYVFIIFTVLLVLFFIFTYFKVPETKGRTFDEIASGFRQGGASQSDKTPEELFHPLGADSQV

[2] = target: Hexose transporter 1 (Plasmodium falciparum) (UniProt O97467); test: ST_JUDE_LEISH: Cytotoxicity at 2uM final concentration against transgenic Leishmania Mexicana promastigotes LmPfHT that are glucose transport deficient and complemented with the Plasmodium falciparum hexose transporter. Activity is measured by DNA content using SYBR green in vitro
[3] = target: Glucose transporter (Leishmania mexicana) (UniProt O61059); test: ST_JUDE_LEISH: Cytotoxicity at 2uM final concentration against transgenic Leishmania Mexicana promastigotes LmGT2 that are glucose transport deficient and complemented with the L. Mexicana glucose transporter 2. Activity is measured by DNA content using SYBR green in vitro

SMILES | inhibition [1] | inhibition [2] | inhibition [3]
CNCCNc1nccc(N2CCc3ncnc(Nc4ccc(OCc5cccc(F)c5)c(Cl)c4)c3C2)n1 | 3.85% | 5% | 2.3%
CC1CCC(C(C)C)C(OC(=O)CSc2nnc3c(n2)[nH]c2ccccc23)C1 (stereo not given) | -1.05% | -0.14% | -0.42%
COc1cccc(-c2cc(C(=O)Nc3cc(Oc4ccc(O)cc4)cc([N+](=O)[O-])c3)on2)c1 | 9.09% | 8.76% | 3.98%
O=C1Nc2cccc3c2C1(CCCCN1CCC(c2cc4ccncc4[nH]2)CC1)CCC3 (stereo not given) | -0.19% and 8.55% | 0.01% and 8.94% | -0.84% and 8.48%
O=C(C=Cc1ccc(Cl)c(Cl)c1)NCCCCCN1CCCC(CCCNS(=O)(=O)c2ccc(Br)cc2)C1 (stereo not given) | 5.1% | 3.96% | 2.95%
COc1cc(F)c2ncc(Cl)c(C(O)CN3CCC(NC(=O)c4ccc5c(n4)NC(=O)CO5)CC3)c2c1 (stereo not given) | 1.02% | 0.57% | -1.35%
CCOc1cc(C(=O)Nc2ccc3nc(N(CC)CC)cc(C)c3c2)cc(OCC)c1OCC | -0.12% | -0.88% | -3.87%
CN1CCN(c2nc(NCCNc3ccc([N+](=O)[O-])cc3)c3ccccc3n2)CC1 | 0.92% | 0.91% | 0.54%
CC(C)n1ncc2c3c(N)nc(N)nc3ccc21 | 1.85% | 1.69% | 2.51%
Cc1c(S(=O)(=O)Nc2ccc3ccn(CCN(C)C)c3c2)sc2ccc(Cl)cc12 | -0.44% | -0.46% | 1.18%
Cc1ccc2nc3sc(C(=O)NCCCN4CCC(N5CCCCC5)CC4)cc3cc2c1 | -0.92% | 3.13% | 3.19%
Cc1nc2ccc(F)cc2n1C1CCN(C(=O)Cc2ccc(F)c(F)c2)CC1 | -1.6% | -1.91% | 1.89%
O=C(Nc1ccc(Cn2ncc(N3CCCNCC3)c(Cl)c2=O)cc1)Nc1ccc(-c2ccccc2)cc1 | -0.52% and 1.84% | 0.35% and 2.4% | -4.66% and 1.38%
CC(=O)Nc1cccc(C(=O)Nc2cccc(-c3ccc(-c4nc5cc(C(F)(F)F)ccc5[nH]4)s3)c2)c1 | 0.34% | 0.52% | 0.89%
C=CCCCNCC(NCCCNc1cc(=O)c2ccccc2[nH]1)c1cc(Br)cc(Br)c1 (stereo not given) | -2.22% | -0.98% | 0.77%
CO/C(=C\C=C\c1cc2cc(Cl)ccc2[nH]1)C(=O)NCCCN1CCN(c2cc(Cl)ccc2OC)CC1 | 1.52% | 1.33% | -1.6%
CCN(CCCN1CCCCC1)c1cc(C)nc(Nc2ccc(C)cc2Cl)n1 | 9.81% | 7.68% | 7.34%
COc1ccc2c(c1)CC(NCc1ccc(-c3ccc4nc[nH]c4c3)cc1)C2 (stereo not given) | 4.22% | 2.21% | 1.31%
CC(C)C[C@H](Nc1ccnc(NCC2CCCCC2)n1)C(=O)Nc1ccccc1 | 3.81% | 3.97% | 3.2%
O=C(NCc1cccc2ccccc12)C(c1cc2ccccc2o1)N1CCN(C(c2ccccc2)c2ccccc2)CC1 (stereo not given) | 3.87% | 1.42% | -2.97%
COc1ccc2ncc(F)c(CCN3C[C@H](CNCc4cc(F)c5c(c4)NC(=O)CO5)[C@H](O)C3)c2n1 | 3.52% | 4.83% | 0.92%
COCCCC1C(=O)OC2CCCC21 (stereo not given) | 0.19% | 3.28% | 2.52%
CC(=O)Nc1ccc(CN2CCC(NC(=O)c3ccc(-c4ccc(N(C)C)cc4)s3)CC2)cc1 | 2.06% | 1.82% | 2.63%
O=c1cc(N2CCCNCC2)c(Cl)nn1Cc1ccc(NS(=O)(=O)c2ccc(Oc3ccccc3)cc2)cc1 | 10.6% | 8% | 8.55%

SMILES | inhibition [1] | inhibition [2] | inhibition [3]
N=C(NCCCc1ccccc1)c1cccc(C(=N)NCCCc2ccccc2)n1 | -0.39% | -1.1% | -0.17%
CC(C)c1ccc(NC(=O)c2cccc(CN3CCCN(CC4CCCCC4)CC3)c2)cc1 | 11.7% | 7.21% | 9.65%
COc1ccc(CNCc2ccc(-c3cccc(-c4nc5cc(C(F)(F)F)ccc5[nH]4)c3)cc2)cc1 | -1.07% | -0.35% | -2.33%
COc1c(Br)cc(Br)cc1C(C)=O | 3.62% | 3.58% | -0.79%
CC(C)(C)c1ccc(-c2ccccc2CNC(=O)c2cccc(O)c2)cc1 | 6.97% | 6.5% | 7.1%
Cc1cc(N)c2cc(NC(=O)c3cc(C(F)(F)F)cc(C(F)(F)F)c3)ccc2n1 | 0.38% | 1.04% | 0.8%
COC(=O)CCCCOc1cc(Cc2cnc(N)nc2N)cc(OC)c1OC | 2.26% | 1.3% | 1.88%
CC(=O)c1cccc(NC(=O)N2CCCN(CCCCCNC(=O)/C=C/c3ccc(Cl)c(Cl)c3)CC2)c1 | -1.7% | -0.03% | -0.6%
CCOc1ccc2c(=NN=Cc3cccc(F)c3)cc(C)[nH]c2c1 | 6% | 1.08% | 2.7%
COc1ccc2[nH]ccc(=NN=Cc3cccc(C)n3)c2c1 | 18.7% | 14.9% | 11.8%
COc1ccc2nc3cc(Cl)ccc3c(NCCCCCCNc3c4ccc(Cl)cc4nc4ccc(OC)cc34)c2c1 | 10.3% | 11.2% | 9.4%
C[C@H](NC(=O)c1cc(-c2ccc(C(C)(C)C)cc2)no1)C(=O)O.C[C@H](NC(=O)c1conc1-c1ccc(C(C)(C)C)cc1)C(=O)O | -0.02% | 0.23% | 1.58%
CCCCCCOc1ccc(C(=O)N[C@H]2CCN(CCCCCNC(=O)/C=C/c3ccc(Cl)c(Cl)c3)C2)cc1 | 0.31% | -0.9% | 1.12%
Cc1ccccc1NC(=O)NC1CCN(CCCCCNC(=O)/C=C/c2ccc(Cl)c(Cl)c2)CC1 | 1.77% | 2.24% | 1.9%
CC(=NNC(=N)N)c1ccc2c(c1)Cc1ccccc1-2 | -1.01% | 0.42% | -1.5%
COc1ccc(N2CCN(C(CNC(=O)C3CCCCC3)c3ccc4c(c3)OCO4)CC2)cc1 (stereo not given) | 3.65% | 4.28% | 4.35%
Cc1cc(-c2ccc(S(=O)(=O)Nc3cc4c(cc3OC(C)C)CCN(C)CC4)cc2)ccc1Cl | -2.82% | -1.99% | -2.35%
COc1ccc(CC(=O)NC(CCCN2CCC3(CC2)OCc2ccccc23)c2ccc(Cl)c(Cl)c2)cc1 (stereo not given) | 1.2% | 2.18% | -0.29%
COc1cc2c(cc1C(F)(F)F)N(C(=O)Nc1ccc(Br)cn1)CC2 | -0.2% | 0.68% | -1.31%
CC(=O)Nc1ccc(C(=O)N2CCN(c3ccnc4cc(Cl)ccc34)CC2)cc1 | 1.26% | -0.89% | -0.23%
O=C(Nc1cccc(-c2cccc(-c3nc4cc(C(F)(F)F)ccc4[nH]3)c2)c1)c1ccc(=O)[nH]n1 | 10.7% | 9.47% | 9.62%
N=C(N)c1cc(Br)cc(NC(=O)Nc2cc(Br)cc(C(=N)N)c2)c1 | 2.46% | 2.44% | 3.14%
CCCNCc1ccc(-c2ccc(CN(CCOC)C(=O)COc3ccccc3Cl)cc2)nc1 | -0.3% | 1.54% | -1.95%
CC(=O)Nc1cc(C(=O)Nc2cccc(-c3csc(-c4nc5ccccc5[nH]4)c3)c2)ccc1C | 10.5% | 9.84% | 9.18%

SMILES | inhibition [1] | inhibition [2] | inhibition [3]
Nc1nc(N)c2c(Cc3ccc(Br)cc3)cccc2n1 | 2.61% | 4.39% | 3.75%
Cc1ccc(Nc2nc3cc(N(C)c4ccnc(Nc5cccc(CCS(C)(=O)=O)c5)n4)ccc3n2C)cc1 | 3.07% | 7.25% | 3.82%
O=C(NCC1CCN(C/C=C/c2ccccc2)CC1)Nc1ccc(Oc2ccccc2)cc1 | 6.42% | 8.3% | 2.71%
O=C(Cn1cnc2c(nnn2Cc2ccccc2F)c1=O)Nc1ccc2c(c1)OCCO2 | 1.31% | 0.66% | -0.43%
Cc1ccc(-c2nc3cc(C(=O)NC4CCC(N5CCCc6ccc(C#N)cc6C5)CC4)ccc3[nH]2)cc1 (stereo not given) | -1.44% | -0.52% | 5.12%
CCNc1cc(C(=O)N[C@@H](Cc2ccccc2)[C@H](O)CN[C@H]2CCc3ccccc32)cc(N2CCCC2=O)c1 | 1.96% | 1.74% | 2%
CC(=O)Nc1ccc(C(=O)Nc2cccc(-c3cccc(-c4nc5cccc(C)c5[nH]4)c3)c2)cn1 | 4.29% | 3.64% | 1.41%
Oc1nc(Cc2ccccc2)nc2ccc(Cl)cc12 | 2.13% | 2.54% | 4.12%
CC(C)C[C@@H](/C=N/N1CCOC1=O)NC(=O)[C@H](CC(C)C)NC(=O)c1ccc(OCCN2CCOCC2)cc1 | 1.39% | 6.46% | 3.93%
O=C(N[C@@H](CC1CCCCC1)C(=O)NCc1cccc2ccccc12)c1ccc(O)c(-c2ccc(Cl)c(Cl)c2)c1 | 2.54% | 2.25% | 2.22%
CS(=O)(=O)CCNc1cc(N2CCc3ncnc(Nc4ccc(OCc5cccc(F)c5)c(Cl)c4)c3C2)ncn1 | -0.04% | 0.75% | 0.08%
c1ccc(CN2CCCN(c3ccc4c(c3)CCN(Cc3ccc(-c5ncc[nH]5)cc3)CC4)CC2)cc1 | 2.8% | 3.96% | 0.68%
CC(C)(C)Nc1cc(C(=O)N[C@@H](Cc2ccccc2)[C@H](O)CNC2CCOCC2)cc(N2CCCCS2(=O)=O)c1 | 0.29% | 0.07% | -0.61%
Nc1ncc(-c2cccc(OCc3ccccc3)c2)cc1-c1nnc2ccc(Cl)nn12 | 1.7% | 1.29% | 2.15%
N#Cc1ccc(N(CCOC(=O)c2ccc(Br)s2)Cc2ccccc2C(F)(F)F)cc1C(F)(F)F | 1.7% | 4.9% | 3.28%
O=C1COc2cc(Cl)c(CNC3CCN(CCc4ccnc5c(F)cc(F)cc45)CC3)nc2N1 | 2.1% | 2.94% | 1.57%
Cc1nc2nc(N)nc(N)c2c(C)c1Cc1ccc([N+](=O)[O-])cc1 | 5.73% | 3.25% | -0.24%
O=C(Nc1cccc(F)c1)c1ccc(C(=O)NC2CCN(CC3CCCCC3)CC2)cc1 | 1.87% | 5.33% | 1.84%
COc1ccccc1N1CCN(CCCCNC(=O)c2ccc(NC(=O)c3ccc(C(F)(F)F)cc3)cc2)CC1 | -0.92% | -0.29% | -0.69%
Clc1ccc(CCNCCCCCCNCCc2ccc3c(c2)OCO3)cc1 | 8.05% | 8.53% | 7.21%
COc1ccccc1N1CCN(CCCCNC(=O)c2ccc(NC(=O)c3ccc4ccccc4c3)cc2)CC1 | 0.49% | 1.01% | -0.43%
CC(CN(C)C)C(=O)Nc1ccc(-c2ccc(-c3nc4ccccc4[nH]3)s2)cc1 (stereo not given) | 2.59% | 3.52% | 6.24%
